# According to PubChem BioAssay (EPA / NIEHS):
# Where “and” joins values, the source holds several entries; their conditions need not be identical. Equal entries are not always repeated. Results filed as inconclusive are left out. The source holds several records for some structures; these can differ, active in one and inactive in another. Calls of active or inactive are those of the source. The calls were made as follows: active = hit-call score of the fitted dose curve at least 0.9, where 1 is the maximum; inconclusive = response in the unintended direction; inactive = score below 0.9.
# What was measured:
# [1] = target: human Protein Tyrosine Phosphatase Non-receptor Type 2 (PTPN2), PTPN2 (gene 5771) (UniProt P17706); test: NVS_ENZ_hPTPN2: NovaScreen (NVS) Enzymatic Assay for human Protein Tyrosine Phosphatase Non-receptor Type 2 (PTPN2) (AID 2283207)
# Procedure, shortened: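 Cell-free recombinant enzyme with fluorescent substrate, product separated by electrophoretic mobility shift; read 1 h after dosing. Primary screen single concentration (25 uM) in duplicate; actives followed in concentration series; loss of signal versus DMSO.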
# [2] = target: human Protein Tyrosine Phosphatase Receptor Type M (PTPRM), PTPRM (gene 5797) (UniProt P28827); test: NVS_ENZ_hPTPRM: NovaScreen (NVS) Enzymatic Assay for human Protein Tyrosine Phosphatase Receptor Type M (PTPRM) (AID 2283215)
# Protocol: NVS_ENZ_hPTPRM is a biochemical, single-readout assay that uses extracted gene-proteins in a cell-free assay. Measurements were taken 1.33 hours after chemical dosing in a 384-well plate.NVS_ENZ_hPTPRM is one of one assay component(s) measured or calculated from the NVS_ENZ_hPTPRM assay. It is designed to make measurements of enzyme activity, a form of enzyme reporter, as detected with fluorescence intensity signals by Fluorescence and electrophoretic mobility shift technology.Data from the assay component NVS_ENZ_hPTPRM was analyzed into 1 assay endpoint. This assay endpoint, NVS_ENZ_hPTPRM, was analyzed in the positive analysis fitting direction relative to DMSO as the negative control and baseline of activity. Using a type of enzyme reporter, loss-of-signal activity can be used to understand changes in the enzymatic activity as they relate to the gene PTPRM. Furthermore, this assay endpoint can be referred to as a primary readout, because this assay has produced multiple assay endpoints where this one serves a enzymatic activity function. To generalize the intended target to other relatable targets, this assay endpoint is annotated to the phosphatase intended target family, where the subfamily is receptor tyrosine phosphatase.
# Binding assays used specific radioligands (tritiated, iodinated) with non-radioactive competitive displacement ligands in agonist or antagonist protocols (as indicated) and various reference compounds and inhibitors to titrate specific binding to receptors and transporters. Most enzyme assays (CYPs, kinases, phosphatases, proteases, HDACs) used recombinant protein and specific substrates (fluorescence mostly, some colorimetric and radioactive) and inhibitors, followed by a biochemical separation of substrate and product. All assays for the biochemical HTS were initially run in duplicate at a single concentration (10 uM for CYP450 assays and 25 uM for all others). […] Each assay was run with positive and negative controls, and concurrent controls on every plate. The follow-up (secondary) screen tested active chemical-pairs in concentration series, as well as a few additional assays not tested in the primary screen, some selected negative inactives, and several cases re-run in the concentration series for confirmatory purposes.
# [3] = target: human Raf-1 Proto-Oncogene, serine/threonine Kinase (RAF1), RAF1 (gene 5894) (UniProt P04049); test: NVS_ENZ_hRAF1: NovaScreen (NVS) Enzymatic Assay for human Raf-1 Proto-Oncogene, serine/threonine Kinase (RAF1) (AID 2283216)
# Procedure, shortened: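 Cell-free recombinant kinase with specific fluorescent substrate, product separated by electrophoretic mobility shift; read 1 h after dosing. Primary screen at 25 uM in duplicate; hits then run in concentration-response up to 50 uM, fitted as loss of signal versus DMSO.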
# [4] = target: human Protein Tyrosine Phosphatase Receptor Type B (PTPRB), PTPRB (gene 5787) (UniProt P23467); test: NVS_ENZ_hPTPRB: NovaScreen (NVS) Enzymatic Assay for human Protein Tyrosine Phosphatase Receptor Type B (PTPRB) (AID 2283211)
# Procedure, shortened: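 Recombinant human PTPRB with a fluorescent substrate, product separated by electrophoretic mobility shift; read 1 h after dosing. Primary screen in duplicate at 25 uM; actives then retested in concentration series; loss of signal versus DMSO.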
# [5] = target: human Protein Tyrosine Phosphatase Non-receptor Type 6 (PTPN6), PTPN6 (gene 5777) (UniProt P29350); test: NVS_ENZ_hPTPN6: NovaScreen (NVS) Enzymatic Assay for human Protein Tyrosine Phosphatase Non-receptor Type 6 (PTPN6) (AID 2283210)
# Procedure, shortened: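 Cell-free assay with recombinant PTPN6 expressed in SF9 cells, fluorescent substrate, product separated from substrate by electrophoretic mobility shift; read 1.33 hours after dosing. Primary screen in duplicate at 25 uM, actives retested in concentration series; DMSO baseline.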
# [6] = target: human Protein Tyrosine Phosphatase Receptor Type F (PTPRF), PTPRF (gene 5792) (UniProt P10586); test: NVS_ENZ_hPTPRF: NovaScreen (NVS) Enzymatic Assay for human Protein Tyrosine Phosphatase Receptor Type F (PTPRF) (AID 2283213)
# Procedure, shortened: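 Cell-free fluorescence enzyme assay with recombinant protein and substrate; product separated by electrophoretic mobility shift. Read 1 h after dosing, single 25 uM duplicate screen, then concentration-response up to 50 uM; loss of signal vs DMSO.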
# [7] = target: human Protein Tyrosine Phosphatase Non-receptor Type 4 (PTPN4), PTPN4 (gene 5775) (UniProt P29074); test: NVS_ENZ_hPTPN4: NovaScreen (NVS) Enzymatic Assay for human Protein Tyrosine Phosphatase Non-receptor Type 4 (PTPN4) (AID 2283208)
# Procedure, shortened: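 Cell-free assay of PTPN4 expressed in Sf9 cells, using a fluorescent substrate with product separated by mobility shift; read 1.33 h after dosing. Single-point screen at 25 uM, then concentration-response up to 50 uM. Loss of signal relative to DMSO.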
# [8] = target: human Protein Tyrosine Phosphatase Non-receptor Type 9 (PTPN9), PTPN9 (gene 5780) (UniProt P43378); test: NVS_ENZ_hPTPN9: NovaScreen (NVS) Enzymatic Assay for human Protein Tyrosine Phosphatase Non-receptor Type 9 (PTPN9) (AID 2283209)
# Procedure, shortened: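 Sf9-expressed enzyme in a cell-free assay, fluorescence read 1.33 h after dosing with mobility-shift separation of substrate and product. Tested at 25 uM in duplicate, then up to 50 uM; signal loss versus DMSO.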
# [9] = target: human Protein Tyrosine Phosphatase Receptor Type C (PTPRC), PTPRC (gene 5788) (UniProt P08575); test: NVS_ENZ_hPTPRC: NovaScreen (NVS) Enzymatic Assay for human Protein Tyrosine Phosphatase Receptor Type C (PTPRC) (AID 2283212)
# Procedure, shortened: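 Yeast-extracted human PTPRC used in a cell-free colorimetric enzyme activity read-out, 1 h after dosing. Primary screen in duplicate at 25 uM; actives rerun in concentration-response up to 50 uM, DMSO as baseline.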
# [10] = target: human Rho Associated Coiled-coil Containing Protein Kinase 1 (ROCK1), ROCK1 (gene 6093) (UniProt Q13464); test: NVS_ENZ_hROCK1: NovaScreen (NVS) Enzymatic Assay for human Rho Associated Coiled-coil Containing Protein Kinase 1 (ROCK1) (AID 2283214)
# Procedure, shortened: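 Cell-free recombinant human ROCK1 activity assay; fluorescent substrate and product separated by electrophoretic mobility shift, read 1 h after dosing. Screened in duplicate at 25 uM; loss of signal versus DMSO baseline scored as inhibition.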
# Chain of human Protein Tyrosine Phosphatase Non-receptor Type 2 (PTPN2), PTPN2 (gene 5771) (P17706 whole entry, looked up): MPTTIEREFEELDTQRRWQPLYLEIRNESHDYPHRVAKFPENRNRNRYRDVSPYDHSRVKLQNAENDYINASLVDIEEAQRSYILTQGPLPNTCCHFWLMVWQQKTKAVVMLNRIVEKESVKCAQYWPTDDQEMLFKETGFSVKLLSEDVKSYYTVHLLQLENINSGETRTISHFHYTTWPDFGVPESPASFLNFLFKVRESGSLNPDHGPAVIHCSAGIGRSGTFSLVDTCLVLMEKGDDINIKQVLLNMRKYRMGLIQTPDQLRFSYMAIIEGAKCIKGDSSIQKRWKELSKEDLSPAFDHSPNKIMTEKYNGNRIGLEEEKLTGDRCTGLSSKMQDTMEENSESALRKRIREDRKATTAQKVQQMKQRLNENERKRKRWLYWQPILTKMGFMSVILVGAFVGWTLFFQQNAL
# Chain of human Protein Tyrosine Phosphatase Receptor Type C (PTPRC), PTPRC (gene 5788) (P08575 whole entry, looked up): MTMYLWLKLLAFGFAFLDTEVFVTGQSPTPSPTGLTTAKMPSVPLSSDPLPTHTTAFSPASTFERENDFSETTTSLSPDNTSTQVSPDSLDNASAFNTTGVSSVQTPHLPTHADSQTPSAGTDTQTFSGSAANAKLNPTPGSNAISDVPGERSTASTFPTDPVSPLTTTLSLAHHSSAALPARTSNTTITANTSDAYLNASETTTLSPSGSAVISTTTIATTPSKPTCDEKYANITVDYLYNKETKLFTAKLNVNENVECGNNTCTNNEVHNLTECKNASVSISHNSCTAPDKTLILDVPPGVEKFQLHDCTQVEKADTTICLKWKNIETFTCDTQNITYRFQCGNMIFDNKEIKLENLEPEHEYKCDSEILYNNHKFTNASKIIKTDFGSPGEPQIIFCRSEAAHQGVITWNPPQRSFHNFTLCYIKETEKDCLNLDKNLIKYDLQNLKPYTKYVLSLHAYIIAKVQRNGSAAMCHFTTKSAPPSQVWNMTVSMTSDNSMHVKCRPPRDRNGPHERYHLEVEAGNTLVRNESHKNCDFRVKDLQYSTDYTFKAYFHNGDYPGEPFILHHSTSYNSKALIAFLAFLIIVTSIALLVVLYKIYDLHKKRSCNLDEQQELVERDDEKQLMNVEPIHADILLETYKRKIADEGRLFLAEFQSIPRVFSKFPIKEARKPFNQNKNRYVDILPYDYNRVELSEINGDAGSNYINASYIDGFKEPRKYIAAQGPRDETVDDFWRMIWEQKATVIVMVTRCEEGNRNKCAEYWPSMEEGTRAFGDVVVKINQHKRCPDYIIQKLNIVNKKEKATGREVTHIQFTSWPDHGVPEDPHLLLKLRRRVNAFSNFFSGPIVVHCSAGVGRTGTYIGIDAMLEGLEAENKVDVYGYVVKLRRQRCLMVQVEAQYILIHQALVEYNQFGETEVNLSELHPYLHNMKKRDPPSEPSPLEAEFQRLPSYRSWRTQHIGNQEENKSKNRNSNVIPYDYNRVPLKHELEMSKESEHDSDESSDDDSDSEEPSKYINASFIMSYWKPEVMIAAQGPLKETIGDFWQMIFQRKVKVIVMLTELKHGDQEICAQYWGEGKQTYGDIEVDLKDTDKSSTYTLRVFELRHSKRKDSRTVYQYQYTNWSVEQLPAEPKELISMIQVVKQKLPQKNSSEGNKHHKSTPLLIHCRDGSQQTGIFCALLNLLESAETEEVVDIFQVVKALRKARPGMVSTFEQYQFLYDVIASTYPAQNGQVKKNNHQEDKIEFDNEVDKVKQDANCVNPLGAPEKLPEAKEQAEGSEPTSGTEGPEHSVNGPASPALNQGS
# Chain of human Raf-1 Proto-Oncogene, serine/threonine Kinase (RAF1), RAF1 (gene 5894) (P04049 whole entry, looked up): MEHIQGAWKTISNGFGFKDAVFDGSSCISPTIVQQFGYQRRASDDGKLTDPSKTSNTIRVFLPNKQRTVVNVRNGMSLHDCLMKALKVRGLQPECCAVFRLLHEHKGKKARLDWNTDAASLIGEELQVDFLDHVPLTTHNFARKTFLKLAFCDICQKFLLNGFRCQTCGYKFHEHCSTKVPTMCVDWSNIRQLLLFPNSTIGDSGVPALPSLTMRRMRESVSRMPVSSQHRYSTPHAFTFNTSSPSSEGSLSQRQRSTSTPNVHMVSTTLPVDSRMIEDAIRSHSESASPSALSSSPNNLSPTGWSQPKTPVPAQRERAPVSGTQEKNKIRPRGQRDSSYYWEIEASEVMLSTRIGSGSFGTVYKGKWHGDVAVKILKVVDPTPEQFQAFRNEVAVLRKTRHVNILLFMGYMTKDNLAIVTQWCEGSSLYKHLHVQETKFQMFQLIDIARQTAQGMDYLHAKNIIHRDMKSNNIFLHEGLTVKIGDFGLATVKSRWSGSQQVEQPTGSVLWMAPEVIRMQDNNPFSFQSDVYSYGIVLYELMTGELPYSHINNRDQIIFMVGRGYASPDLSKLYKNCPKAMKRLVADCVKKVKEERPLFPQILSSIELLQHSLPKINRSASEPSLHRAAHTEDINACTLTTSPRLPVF
# Chain of human Protein Tyrosine Phosphatase Non-receptor Type 6 (PTPN6), PTPN6 (gene 5777) (P29350 whole entry, looked up): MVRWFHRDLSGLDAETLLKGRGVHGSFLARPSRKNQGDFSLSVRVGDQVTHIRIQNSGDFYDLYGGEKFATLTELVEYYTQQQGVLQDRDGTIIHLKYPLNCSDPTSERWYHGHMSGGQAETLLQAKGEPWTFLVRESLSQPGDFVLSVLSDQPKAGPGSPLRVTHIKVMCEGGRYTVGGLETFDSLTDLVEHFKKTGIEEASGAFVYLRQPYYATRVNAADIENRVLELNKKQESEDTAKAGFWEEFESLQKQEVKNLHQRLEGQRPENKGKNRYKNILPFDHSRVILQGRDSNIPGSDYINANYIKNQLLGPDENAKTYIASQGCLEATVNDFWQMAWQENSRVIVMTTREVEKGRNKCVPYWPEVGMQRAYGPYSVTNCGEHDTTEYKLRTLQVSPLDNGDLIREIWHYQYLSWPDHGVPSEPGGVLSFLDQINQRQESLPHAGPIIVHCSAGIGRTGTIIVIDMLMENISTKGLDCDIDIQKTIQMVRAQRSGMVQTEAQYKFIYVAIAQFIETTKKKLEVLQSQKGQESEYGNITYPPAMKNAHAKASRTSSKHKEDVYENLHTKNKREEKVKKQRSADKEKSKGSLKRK
# Chain of human Protein Tyrosine Phosphatase Non-receptor Type 9 (PTPN9), PTPN9 (gene 5780) (P43378 whole entry, looked up): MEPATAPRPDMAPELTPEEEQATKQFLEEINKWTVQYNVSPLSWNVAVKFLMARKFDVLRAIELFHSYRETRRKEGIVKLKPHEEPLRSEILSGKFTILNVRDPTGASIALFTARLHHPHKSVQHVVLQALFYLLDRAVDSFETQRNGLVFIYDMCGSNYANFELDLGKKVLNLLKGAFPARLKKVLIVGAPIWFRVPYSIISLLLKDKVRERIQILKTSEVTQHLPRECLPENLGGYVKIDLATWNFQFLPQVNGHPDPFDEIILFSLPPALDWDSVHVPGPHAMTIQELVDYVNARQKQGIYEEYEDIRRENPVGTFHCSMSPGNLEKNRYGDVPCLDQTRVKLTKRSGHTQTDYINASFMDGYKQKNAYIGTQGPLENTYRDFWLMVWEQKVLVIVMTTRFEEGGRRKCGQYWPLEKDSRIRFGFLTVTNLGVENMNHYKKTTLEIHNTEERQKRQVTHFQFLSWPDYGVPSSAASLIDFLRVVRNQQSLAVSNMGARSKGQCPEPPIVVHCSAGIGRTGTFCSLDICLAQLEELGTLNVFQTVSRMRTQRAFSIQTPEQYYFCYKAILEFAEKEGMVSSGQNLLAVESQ
# Chain of human Protein Tyrosine Phosphatase Receptor Type M (PTPRM), PTPRM (gene 5797) (P28827 whole entry, looked up): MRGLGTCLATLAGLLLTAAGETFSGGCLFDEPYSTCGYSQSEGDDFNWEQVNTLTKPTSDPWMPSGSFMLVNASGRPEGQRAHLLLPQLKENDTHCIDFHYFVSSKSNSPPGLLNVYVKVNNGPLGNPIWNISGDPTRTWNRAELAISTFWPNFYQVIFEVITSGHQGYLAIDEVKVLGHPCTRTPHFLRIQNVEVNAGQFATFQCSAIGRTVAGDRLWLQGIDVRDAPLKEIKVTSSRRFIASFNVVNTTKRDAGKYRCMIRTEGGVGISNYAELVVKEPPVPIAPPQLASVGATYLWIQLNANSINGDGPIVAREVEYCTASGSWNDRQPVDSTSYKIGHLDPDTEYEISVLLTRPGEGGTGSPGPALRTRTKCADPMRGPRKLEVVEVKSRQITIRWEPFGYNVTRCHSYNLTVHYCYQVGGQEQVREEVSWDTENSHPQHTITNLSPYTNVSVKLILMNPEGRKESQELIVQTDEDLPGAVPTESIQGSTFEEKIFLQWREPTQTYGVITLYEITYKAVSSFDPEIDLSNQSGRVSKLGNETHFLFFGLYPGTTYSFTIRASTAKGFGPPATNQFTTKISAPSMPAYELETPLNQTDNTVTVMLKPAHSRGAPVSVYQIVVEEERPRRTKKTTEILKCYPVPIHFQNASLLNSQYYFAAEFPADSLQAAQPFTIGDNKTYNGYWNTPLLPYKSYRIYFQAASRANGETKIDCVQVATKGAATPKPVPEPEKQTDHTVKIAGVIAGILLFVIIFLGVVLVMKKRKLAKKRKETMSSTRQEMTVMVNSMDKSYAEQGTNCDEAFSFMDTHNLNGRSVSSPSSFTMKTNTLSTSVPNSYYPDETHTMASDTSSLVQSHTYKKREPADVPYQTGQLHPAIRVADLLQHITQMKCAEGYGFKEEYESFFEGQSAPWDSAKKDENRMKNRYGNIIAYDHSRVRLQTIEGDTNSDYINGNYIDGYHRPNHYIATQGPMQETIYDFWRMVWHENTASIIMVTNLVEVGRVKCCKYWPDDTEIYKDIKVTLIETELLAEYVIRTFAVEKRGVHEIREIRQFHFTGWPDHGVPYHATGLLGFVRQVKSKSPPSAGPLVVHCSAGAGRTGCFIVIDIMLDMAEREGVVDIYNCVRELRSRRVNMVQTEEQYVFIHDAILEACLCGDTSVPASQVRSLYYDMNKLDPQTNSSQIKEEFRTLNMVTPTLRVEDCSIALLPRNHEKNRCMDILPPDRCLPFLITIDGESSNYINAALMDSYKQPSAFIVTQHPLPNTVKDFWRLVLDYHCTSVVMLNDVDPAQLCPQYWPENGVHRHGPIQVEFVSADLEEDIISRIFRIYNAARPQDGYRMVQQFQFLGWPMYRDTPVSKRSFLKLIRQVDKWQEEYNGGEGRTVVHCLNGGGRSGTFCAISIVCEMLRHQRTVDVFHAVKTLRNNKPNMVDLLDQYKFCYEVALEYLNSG
compound,measurement,setting,value
C#CCN1C(=O)COc2cc(F)c(N3C(=O)C4=C(CCCC4)C3=O)cc21,outcome,[1],inactive
CCC(C)(C)C(=O)OC1=C(c2ccc(Cl)cc2Cl)C(=O)OC12CCCCC2,outcome,[2],inactive
CC(C)(C)C(O)/C(=C\c1ccc(Cl)cc1Cl)n1cncn1 (configuration not stated),outcome,[1],inactive
Oc1ccc(Cl)cc1Cc1ccccc1,outcome,[3],inactive
COC(=O)c1ccccc1S(=O)(=O)NC(=O)Nc1nc(C)nc(OC)n1,outcome,[4],inactive
CNC(=O)CSP(=S)(OC)OC,outcome,[5],inactive
same,outcome,[4],inactive
same,outcome,[6],inactive
CN1CSC(=S)N(C)C1,outcome,[1],inactive
same,outcome,[7],inactive
same,outcome,[8],inactive
same,AC50,[6],10.1 µM (active)
same,AC50,[2],25 µM (active)
CC[C@H](C)[C@H]1O[C@]2(C=C[C@@H]1C)C[C@@H]1C[C@@H](C/C=C(\C)[C@@H](O[C@H]3C[C@H](OC)[C@@H](O[C@H]4C[C@H](OC)[C@@H](O)[C@H](C)O4)[C@H](C)O3)[C@@H](C)/C=C/C=C3\CO[C@@H]4[C@H](O)C(C)=C[C@@H](C(=O)O1)[C@]34O)O2 (tested in a mixture with another compound),AC50,[1],41.1 µM (active)
same,AC50,[2],45.3 µM (active)
O=S(=O)(O)C(F)(F)C(F)(F)C(F)(F)C(F)(F)C(F)(F)C(F)(F)C(F)(F)C(F)(F)F,AC50,[1],38.9 µM (active)
same,AC50,[5],34.8 µM (active)
same,AC50,[4],18.7 µM (active) and 37.6 µM (active)
same,AC50,[9],17.1 µM (active) and 15.2 µM (active)
same,outcome,[9],inactive
same,AC50,[6],14.8 µM (active) and 13.1 µM (active)
same,AC50,[10],39 µM (active)
same,AC50,[2],23.6 µM (active) and 43 µM (active)
same,AC50,[3],33.2 µM (active) and 24.5 µM (active)
Cc1cc(C)nc(NC(=O)NS(=O)(=O)c2ccccc2C(=O)OC2COC2)n1,AC50,[7],4.96 µM (active)
same,AC50,[8],36.7 µM (active)
same,outcome,[2],inactive
Oc1cc(Cl)ccc1Oc1ccc(Cl)cc1Cl,outcome,[4],inactive
CCC(C)Nc1c([N+](=O)[O-])cc(C(C)(C)C)cc1[N+](=O)[O-] (configuration not stated),outcome,[3],inactive
O=C1c2ccccc2C(=O)N1SC(Cl)(Cl)Cl,outcome,[1],inactive
same,outcome,[7],inactive
CCOc1nc(NC)nc(NC(=O)NS(=O)(=O)c2ccccc2C(=O)OC)n1,outcome,[3],inactive
COC(=O)c1ccccc1S(=O)(=O)NC(=O)N(C)c1nc(C)nc(OC)n1,outcome,[1],inactive
same,outcome,[7],inactive
same,outcome,[8],inactive
CC(C)(C)C(O)C(Oc1ccc(Cl)cc1)n1cncn1 (configuration not stated),outcome,[1],inactive
same,outcome,[8],inactive
same,outcome,[5],inactive
CNC(=O)/C=C(\C)OP(=O)(OC)OC,outcome,[3],inactive
O=[N+]([O-])c1c(Cl)c(Cl)c(Cl)c(Cl)c1Cl,outcome,[6],inactive
N#Cc1c(Cl)c(Cl)c(Cl)c(C#N)c1Cl,outcome,[2],inactive
CCS(=O)(=O)c1cccnc1S(=O)(=O)NC(=O)Nc1nc(OC)cc(OC)n1,outcome,[6],inactive
same,outcome,[2],inactive
same,outcome,[3],inactive
O=C(O)C(F)(F)C(F)(F)C(F)(F)C(F)(F)C(F)(F)C(F)(F)C(F)(F)F,outcome,[1],inactive
same,outcome,[4],inactive
same,outcome,[2],inactive
